High-throughput results deposited in PubChem by Broad Institute.
A selection follows.
aSyn UTR act: Activators via SNCA 5'UTR binding, MLPCN | 300,000 compounds, 7.1% hits | activity score, % (tested at 7.5 µM), hits read low | AID 1814, 2009 | alpha-synuclein 5'UTR reporter, activators screen; in the data active = activity score below about -60%
Active calls of the source: *.

SMILES	aSyn UTR act
O=C(Nc1nc(-c2cc3ccccc3o2)cs1)c1ccc(S(=O)(=O)N2CCCC2)cc1	-68*
CCCCN1CN=C(Nc2nc3ccccc3o2)NC1	-136*
CC(C)Sc1nnc(Nc2ccccc2)s1	-178*
CC(=O)Nc1cccc(-c2csc(Nc3ccccn3)n2)c1	-120*
CCC1CCc2c(sc(NC(=O)c3ccco3)c2C(N)=O)C1 (configuration not stated)	-246*
COc1cccc(C(=O)Nc2ccc(N(C)C)cc2)c1OC	-214*
CCCC(NC(=O)CCl)c1ccccc1 (configuration not stated)	-72*
O=C(Nc1ccc(Br)c(C(F)(F)F)c1)c1ccccc1	-90*
COc1ccc(Nc2cc(Nc3cccc(OC)c3)ncn2)cc1	-80*
Clc1ccc(Nc2nc(-c3cccnc3)cs2)cc1	-146*
c1ccc2c(NCCc3c[nH]c4ccccc34)c3ccccc3nc2c1	-549*
S=C(NCc1ccccn1)Nc1cccc(Cl)c1	-73*
Cc1cc(CNC(=O)COc2ccccc2F)c2ccccc2n1	-96*
C=CCn1c(NCc2ccc(N(C)C)cc2)nc2ccccc21	-63*
COc1ccc(/C=C2\SC(N3CCCCC3)=NC2=O)cc1	-92*
Fc1ccc(NC(=S)NN=C2CCCCCC2)cc1	-75*
Nc1ccccc1-c1nc2ccccc2[nH]1	-163*
COc1cc(/C=N/Nc2ccccn2)ccc1O	-91*
O=C(c1ccc2oc(CCc3ccccc3)nc2c1)N1CCC(O)CC1	-73*
Clc1ccccc1N1CCN(Cc2c[nH]c3ccccc23)CC1	64
CCOC(=O)c1ccc(NC(=O)CSc2nc(SC)ns2)cc1	-107*
Cc1cc(N2CCOCC2)nc2ccc(NC(=O)CCC(=O)N3CCN(c4ccccc4)CC3)cc12	-87*
CCCCC12CN3CCN(CC(C3)/C1=N\NC(=O)c1ccccc1N)C2	-71*
CCOc1ccc(N=C(C)C2=C(O)c3ccccc3C2=O)cc1	-123*
Cc1[nH]n(C(N)=S)c(=O)c1N=Nc1cccc(Cl)c1	-126*
SMILES	aSyn UTR act
Cc1cc(C(=O)CSc2nnnn2-c2ccccc2)c(C)n1-c1ccc2c(c1)OCO2	-91*
CCOC(=O)Cc1csc(-n2sc3ccccc3c2=O)n1	-89*
O=C(CCN1C(=O)/C(=C/c2ccccc2Cl)SC1=S)N1CCOCC1	-73*
COc1ccc(C(=O)Nc2cccc(N(C)S(C)(=O)=O)c2)cc1OC	-168*
COc1ccccc1NC(=O)Nc1nc2ccc(S(N)(=O)=O)cc2s1	-183*
COc1ccc(N2C(=S)N(C(=O)c3ccccc3)C(=Nc3ccccc3)C2=Nc2ccccc2)cc1	-120*
c1ccc(CNc2nc(NCc3ccccc3)c3ccccc3n2)cc1	106
CCN1CCN(c2cc(C)c3cc(NC(=O)c4ccc(Br)o4)ccc3n2)CC1	-85*
CC(C)(C)c1ccc(N2C(=O)Cc3c2nc(N)c(C#N)c3N)cc1	-109*
O=C(Nc1ccc2c(c1)OCCO2)c1cccc(Cl)c1	-225*
O=C(Nc1nc(-c2cccc3ccccc23)cs1)c1ccc2c(c1)S(=O)(=O)c1ccccc1C2=O	-143*
O=c1c2ccccc2cnn1-c1nc2ccccc2[nH]1	98
Cc1c(OCc2ccccc2)c(=O)ccn1Cc1ccccc1	-111*
C/C(=N\NC(=O)c1c(C)nc2ccccn12)c1ccco1	-139*
O=C(NCc1cccs1)c1noc2c1CCCCC2	-144*
S=C(Nc1ccc(Cl)cc1Cl)NC1CCCCC1	-127*
Cc1ccc(N=C/C(C(=O)C(F)(F)F)=C(\O)c2ccco2)cc1Cl	-184*
Cc1ccsc1C(=O)OCc1csc(-c2ccccc2)n1	-99*
CN(C)CCCN(C(=O)c1ccc2c(c1)OCCO2)c1nc2ccc(Cl)cc2s1	-133*
COc1ccc(-c2nnc(-c3ccc(N)cc3)o2)cc1	-113*
Cc1ccsc1/C=N/Nc1ccc(C(=O)O)cc1	64
Cc1nn(-c2ccccc2)c(N)c1N=Nc1ccc(Cl)cc1	-175*
CCCNC(=O)c1cc(-c2ccco2)on1	-335*
C#CCOc1ccc(/C=C2\SC(=S)N(Cc3cccnc3)C2=O)cc1	-82*
COc1ccccc1-n1cnc2cc(NCc3cccs3)ccc21	55
SMILES	aSyn UTR act
Cc1c(CCC(=O)O)c(=O)oc2cc3oc4c(c3cc12)CCCC4	68
O=C(/C=C/c1cccc(Br)c1)c1ccc2c(c1)OCO2	-72*
CCc1ccc(-c2nnn(CCC(=O)OC)n2)cc1	77
CCN1CCN(c2ncnc3c2cnn3-c2ccccc2)CC1	-98*
O=C1CCCc2c1[nH]c1ccc(Cl)cc21	63
NNc1nc(-c2ccccc2Cl)nc2sc3c(c12)CCCC3	-200*
CC(=O)c1sc(NC(=O)c2cnc(Cl)c(Cl)c2)nc1C	-128*
Cc1cccc(C(=O)N2CCc3cc(-c4csc(NC(=O)CN5CCCC5)n4)ccc32)c1	-74*
CN(C)/C=N/c1sc2c(c1C#N)CCCCC2	-124*
Cc1ccc2nc(N(CCCN(C)C)C(=O)c3ccc(S(=O)(=O)N4CCc5ccccc5C4)cc3)sc2c1	88
COCCNC(=O)c1cc(-c2cccs2)on1	-289*
Cn1c(SCc2ccccc2)nnc1-c1cccs1	-147*
COc1ccc(C/C(=N\O)c2ccc(OC)cc2)cc1	-89*
CCc1ccc(Nc2nnc(SCC(=O)Nc3cccc(S(=O)(=O)NC4=NCCCCC4)c3)s2)cc1	-147*
O=C(N=C1c2ccccc2CN1c1ccccc1)c1cccc([N+](=O)[O-])c1	-123*
CCCN1C/C(=C/c2ccc3c(c2)OCO3)C(=O)/C(=C/c2ccc3c(c2)OCO3)C1	-105*
O=C(NCc1csc(-c2ccccc2)n1)c1ccco1	-85*
CC(C)c1ccc(/C=N/Nc2ccc(C(=O)O)cc2)cc1	85
O=c1cc(COc2ccc(Cl)c(Cl)c2)nc2sccn12	-83*
O=C(CC1COc2ccccc2O1)NC1CCCCC1 (configuration not stated)	-67*
CN(C)c1cccc(C(=O)NC2CCCCCC2)c1	-118*
CSc1ccccc1NC(=O)c1noc2c1CCC2	-103*
O=C(Nc1ccc(F)cc1)c1nc(S(=O)(=O)Cc2ccccc2)ncc1Cl	67
CC(=O)c1c(C)[nH]c(C(=O)Nc2ccc(Cl)cc2F)c1C	-186*
O=C(Nc1ccc(F)cc1Cl)c1ccc2c(=O)n3c(nc2c1)CCC3	-109*
SMILES	aSyn UTR act
CC(C)(C)c1ccc(NC(=O)CC2(C(F)(F)F)OCCO2)cc1	-112*
COc1c(C)cccc1C(=O)Nc1ccc(N2CCN(S(C)(=O)=O)CC2)cc1	-146*
CN(C)c1ccc(/C=N/NC(=O)c2cc(-c3ccc4c(c3)OCO4)n[nH]2)cc1	-137*
O=C(N/N=C/c1ccccc1[N+](=O)[O-])c1ccc2nc[nH]c2c1	-113*
COc1ncccc1-c1nnn(-c2ccccc2Br)n1	-88*
CC(=O)c1c(C)[nH]c(C(=O)NCCC2=CCCCC2)c1C	-156*
CN1CCc2c(sc(NC(=O)c3ccc([N+](=O)[O-])o3)c2C(N)=O)C1	86
O=c1c2ccccc2nnn1COc1ccc(F)cc1Cl	-118*
